# Laboratory results as given in ChEMBL document CHEMBL3988442, “University of Dundee, Small-Polar-MMV Screening Library” (2021).
# For some of these results: Potency and affinity values are given separately.
# Assays:
# Set-up in all cases: scale not given: direction of the effect not stated beside the values
# [1] = molecular target: Protein translocase subunit SecA (Escherichia coli (strain K12)) (UniProt P10408); assay: Assay to Identify E. coli SecA ATPase Inhibitors; assay type: functional; details: 30 µM
# [2] = molecular target: T1, Ubiquitin-activating enzyme e1, putative (Leishmania donovani (strain BPK282A1)) (UniProt E9BSI1); assay: Leishmania donovani Ubiquitin Activating Enzyme (LdE1); assay type: functional; details: 30 µM
# T1 sequence (whole entry): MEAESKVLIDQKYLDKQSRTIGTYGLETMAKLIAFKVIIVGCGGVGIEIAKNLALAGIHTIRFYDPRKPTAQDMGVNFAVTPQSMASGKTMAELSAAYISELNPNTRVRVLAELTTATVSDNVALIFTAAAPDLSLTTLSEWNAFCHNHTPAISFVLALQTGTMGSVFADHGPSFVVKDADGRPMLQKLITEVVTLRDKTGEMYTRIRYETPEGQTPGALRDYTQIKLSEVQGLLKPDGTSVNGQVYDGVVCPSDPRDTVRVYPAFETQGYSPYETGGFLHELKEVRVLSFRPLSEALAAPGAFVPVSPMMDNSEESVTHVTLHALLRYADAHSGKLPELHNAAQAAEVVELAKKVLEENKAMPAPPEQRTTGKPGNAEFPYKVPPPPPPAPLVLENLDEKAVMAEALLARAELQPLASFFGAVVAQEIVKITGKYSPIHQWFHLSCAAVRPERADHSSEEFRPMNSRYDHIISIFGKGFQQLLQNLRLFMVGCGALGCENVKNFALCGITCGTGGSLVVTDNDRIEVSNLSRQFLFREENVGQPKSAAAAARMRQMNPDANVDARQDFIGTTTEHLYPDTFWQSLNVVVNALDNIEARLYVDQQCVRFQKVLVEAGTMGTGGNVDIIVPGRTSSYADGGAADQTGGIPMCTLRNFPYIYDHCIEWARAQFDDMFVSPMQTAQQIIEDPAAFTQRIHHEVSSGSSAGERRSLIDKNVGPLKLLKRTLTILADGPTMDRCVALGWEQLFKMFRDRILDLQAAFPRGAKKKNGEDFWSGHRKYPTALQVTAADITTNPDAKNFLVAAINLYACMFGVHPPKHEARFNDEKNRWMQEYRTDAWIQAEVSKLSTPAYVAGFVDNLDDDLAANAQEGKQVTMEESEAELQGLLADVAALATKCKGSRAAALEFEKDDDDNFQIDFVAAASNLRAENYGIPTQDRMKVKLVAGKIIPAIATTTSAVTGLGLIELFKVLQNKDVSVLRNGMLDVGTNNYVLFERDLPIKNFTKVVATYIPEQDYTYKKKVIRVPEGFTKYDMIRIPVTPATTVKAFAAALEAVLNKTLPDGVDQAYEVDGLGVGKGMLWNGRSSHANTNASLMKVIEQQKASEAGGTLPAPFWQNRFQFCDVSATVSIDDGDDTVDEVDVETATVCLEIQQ
# [3] = molecular target: AMP-activated protein kinase, AMPK (Homo sapiens) (UniProt P54646+O43741+P54619+Q9UGJ0+Q9Y478+Q13131+Q9UGI9); assay: AMP-dependent Kinase enzyme assay. An in vitro enzyme assay that detects ADP turnover that is directly proportional to AMPK activity. This uses naive AMPK that is activated during the assay with MK-8722; assay type: functional; details: 30 µM
# [4] = molecular target: Sialic acid-binding Ig-like lectin 9 (Homo sapiens) (UniProt Q9Y336); assay: Hs-Siglec9 ALPHAscreen SOP 20170721; details: 10 µM
# Trypanosoma cruzi = assay: Trypanosoma cruzi phosphomannomutase and mannose-1-phosphate guanylyltransferase assay; assay type: functional; details: 10 µM
# [5] = molecular target: T2, Arginase-2, mitochondrial (Homo sapiens) (UniProt P78540); assay: in vitro enzyme assay to detect the production of urea directly proportional to the activity of Arginase II; assay type: functional; details: 33.3 µM; also: in the data most compounds retested in dose-response had high values
# T2 sequence (whole entry): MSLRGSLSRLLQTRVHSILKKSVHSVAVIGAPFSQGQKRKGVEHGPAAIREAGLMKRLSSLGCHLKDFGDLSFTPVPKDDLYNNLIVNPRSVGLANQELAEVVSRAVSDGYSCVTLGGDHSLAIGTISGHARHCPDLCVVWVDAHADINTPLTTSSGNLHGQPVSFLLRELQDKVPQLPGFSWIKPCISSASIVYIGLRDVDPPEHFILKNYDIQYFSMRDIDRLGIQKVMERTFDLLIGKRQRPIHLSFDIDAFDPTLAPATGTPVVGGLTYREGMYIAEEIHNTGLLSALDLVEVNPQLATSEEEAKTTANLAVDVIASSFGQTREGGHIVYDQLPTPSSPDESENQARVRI
# [6] = molecular target: T3, Proteasome subunit beta (Trypanosoma cruzi) (UniProt O96673); assay: Trypanosoma cruzi proteasome chymotrypsin-like activity (TcProtChymo) assay.; also: in the data most compounds retested in dose-response had high values; assay type: functional; details: 9.37 µM
# T3 sequence (whole entry): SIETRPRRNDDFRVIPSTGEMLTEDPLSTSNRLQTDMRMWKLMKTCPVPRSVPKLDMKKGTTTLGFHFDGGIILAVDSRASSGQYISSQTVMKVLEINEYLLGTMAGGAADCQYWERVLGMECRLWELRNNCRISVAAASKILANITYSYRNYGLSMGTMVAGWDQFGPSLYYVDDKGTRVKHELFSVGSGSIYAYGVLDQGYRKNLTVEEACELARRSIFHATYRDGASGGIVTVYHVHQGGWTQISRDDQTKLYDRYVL
# Homo sapiens = species: Homo sapiens; assay: To identify inhibition of the IFN signalling (Jak-Stat) pathway via expression of an eGFP reporter gene under the control of an IFN-stimulated response element (ISRE) containing MxA promoter.; assay type: functional; details: 30 µM
# [7] = molecular target: T4, Tyrosyl-tRNA synthetase, putative (Trypanosoma cruzi (strain CL Brener)) (UniProt Q4DSP6); assay: Trypanosoma cruzi tyrosyl tRNA synthetase (TcYRS) _High Tyrosine SOP; assay type: functional; details: 30 µM; also: in the data most compounds retested in dose-response had high values
# T4 sequence (whole entry): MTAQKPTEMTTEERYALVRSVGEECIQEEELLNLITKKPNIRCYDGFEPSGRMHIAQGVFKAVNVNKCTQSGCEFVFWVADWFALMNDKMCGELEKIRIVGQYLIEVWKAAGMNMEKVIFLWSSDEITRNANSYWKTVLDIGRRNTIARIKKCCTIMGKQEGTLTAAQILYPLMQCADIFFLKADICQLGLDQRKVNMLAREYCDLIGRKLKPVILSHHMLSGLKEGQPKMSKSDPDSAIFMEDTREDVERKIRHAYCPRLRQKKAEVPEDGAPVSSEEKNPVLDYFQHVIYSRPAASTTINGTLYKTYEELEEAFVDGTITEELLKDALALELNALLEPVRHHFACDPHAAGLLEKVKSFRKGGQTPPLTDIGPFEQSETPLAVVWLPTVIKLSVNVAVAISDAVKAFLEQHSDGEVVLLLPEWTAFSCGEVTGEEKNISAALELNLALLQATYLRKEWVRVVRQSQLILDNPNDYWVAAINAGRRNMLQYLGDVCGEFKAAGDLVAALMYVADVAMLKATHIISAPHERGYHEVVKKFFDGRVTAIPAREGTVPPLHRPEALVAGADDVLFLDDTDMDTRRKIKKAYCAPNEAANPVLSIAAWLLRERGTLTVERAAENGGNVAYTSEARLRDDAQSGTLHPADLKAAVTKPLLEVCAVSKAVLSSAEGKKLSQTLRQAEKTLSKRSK
# [8] = molecular target: T4, Tyrosyl-tRNA synthetase, putative (Trypanosoma cruzi (strain CL Brener)); assay: Trypanosoma cruzi tyrosyl tRNA synthetase (TcYRS) SOP; assay type: functional; details: 30 µM
# [9] = molecular target: Chromo domain-containing protein 1 (Saccharomyces cerevisiae (strain ATCC 204508 / S288c) (Baker's yeast)) (UniProt P32657); assay: ScCHD-1 Enzyme Inhibition Assay; assay type: functional; details: 30 µM; also: in the data most compounds retested in dose-response had high values
# Chain of Chromo domain-containing protein 1 (Saccharomyces cerevisiae (strain ATCC 204508 / S288c) (Baker's yeast)) (P32657 whole entry, the tested form may be a part): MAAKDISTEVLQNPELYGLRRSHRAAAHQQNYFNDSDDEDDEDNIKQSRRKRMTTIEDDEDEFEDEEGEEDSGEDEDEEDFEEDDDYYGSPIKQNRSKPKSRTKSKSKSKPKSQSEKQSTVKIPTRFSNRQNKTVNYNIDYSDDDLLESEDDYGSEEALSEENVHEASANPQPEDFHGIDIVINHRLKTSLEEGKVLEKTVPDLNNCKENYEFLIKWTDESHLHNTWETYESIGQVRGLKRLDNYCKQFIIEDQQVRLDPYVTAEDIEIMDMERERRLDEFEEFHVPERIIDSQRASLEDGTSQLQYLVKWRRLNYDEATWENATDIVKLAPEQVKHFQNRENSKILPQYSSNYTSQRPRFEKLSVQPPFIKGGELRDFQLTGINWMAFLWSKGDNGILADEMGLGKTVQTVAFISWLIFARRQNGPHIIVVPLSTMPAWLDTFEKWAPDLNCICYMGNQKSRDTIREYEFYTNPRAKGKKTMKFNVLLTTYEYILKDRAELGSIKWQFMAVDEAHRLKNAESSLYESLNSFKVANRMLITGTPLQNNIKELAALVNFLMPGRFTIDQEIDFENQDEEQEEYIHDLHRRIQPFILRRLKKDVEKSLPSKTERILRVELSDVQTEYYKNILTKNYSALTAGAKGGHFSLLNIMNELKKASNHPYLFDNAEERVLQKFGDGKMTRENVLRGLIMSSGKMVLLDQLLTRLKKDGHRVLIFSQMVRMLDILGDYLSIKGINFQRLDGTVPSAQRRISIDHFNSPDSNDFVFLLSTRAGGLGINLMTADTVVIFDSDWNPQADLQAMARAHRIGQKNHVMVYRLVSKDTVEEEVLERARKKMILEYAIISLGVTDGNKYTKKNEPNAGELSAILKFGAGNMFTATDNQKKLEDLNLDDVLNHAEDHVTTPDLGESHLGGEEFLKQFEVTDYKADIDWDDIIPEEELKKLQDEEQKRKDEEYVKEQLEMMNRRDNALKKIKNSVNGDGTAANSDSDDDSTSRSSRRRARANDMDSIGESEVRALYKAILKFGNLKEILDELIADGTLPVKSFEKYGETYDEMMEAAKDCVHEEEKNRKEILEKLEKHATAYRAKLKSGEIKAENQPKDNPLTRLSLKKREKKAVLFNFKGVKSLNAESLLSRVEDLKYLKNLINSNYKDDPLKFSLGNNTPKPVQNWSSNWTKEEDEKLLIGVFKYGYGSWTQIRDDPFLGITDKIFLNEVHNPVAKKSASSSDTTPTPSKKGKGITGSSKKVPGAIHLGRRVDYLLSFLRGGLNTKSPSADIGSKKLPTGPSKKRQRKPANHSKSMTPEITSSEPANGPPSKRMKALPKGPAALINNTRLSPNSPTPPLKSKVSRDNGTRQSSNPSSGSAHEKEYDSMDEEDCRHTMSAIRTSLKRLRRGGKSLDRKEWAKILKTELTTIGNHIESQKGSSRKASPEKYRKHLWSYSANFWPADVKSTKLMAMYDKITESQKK
# Chain of Sialic acid-binding Ig-like lectin 9 (Homo sapiens) (Q9Y336 whole entry): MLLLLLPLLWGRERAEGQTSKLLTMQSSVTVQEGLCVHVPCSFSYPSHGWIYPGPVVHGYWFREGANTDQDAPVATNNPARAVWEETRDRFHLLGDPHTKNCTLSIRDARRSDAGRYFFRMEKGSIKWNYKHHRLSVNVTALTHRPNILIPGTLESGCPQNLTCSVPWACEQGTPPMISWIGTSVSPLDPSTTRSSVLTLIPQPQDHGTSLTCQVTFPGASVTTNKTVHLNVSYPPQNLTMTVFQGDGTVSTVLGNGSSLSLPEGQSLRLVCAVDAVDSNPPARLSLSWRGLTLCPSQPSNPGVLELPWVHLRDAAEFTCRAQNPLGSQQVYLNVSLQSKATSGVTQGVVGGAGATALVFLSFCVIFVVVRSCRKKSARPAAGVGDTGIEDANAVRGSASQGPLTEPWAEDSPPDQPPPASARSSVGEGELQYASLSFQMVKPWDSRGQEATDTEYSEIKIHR
# Chain of Protein translocase subunit SecA (Escherichia coli (strain K12)) (P10408 whole entry): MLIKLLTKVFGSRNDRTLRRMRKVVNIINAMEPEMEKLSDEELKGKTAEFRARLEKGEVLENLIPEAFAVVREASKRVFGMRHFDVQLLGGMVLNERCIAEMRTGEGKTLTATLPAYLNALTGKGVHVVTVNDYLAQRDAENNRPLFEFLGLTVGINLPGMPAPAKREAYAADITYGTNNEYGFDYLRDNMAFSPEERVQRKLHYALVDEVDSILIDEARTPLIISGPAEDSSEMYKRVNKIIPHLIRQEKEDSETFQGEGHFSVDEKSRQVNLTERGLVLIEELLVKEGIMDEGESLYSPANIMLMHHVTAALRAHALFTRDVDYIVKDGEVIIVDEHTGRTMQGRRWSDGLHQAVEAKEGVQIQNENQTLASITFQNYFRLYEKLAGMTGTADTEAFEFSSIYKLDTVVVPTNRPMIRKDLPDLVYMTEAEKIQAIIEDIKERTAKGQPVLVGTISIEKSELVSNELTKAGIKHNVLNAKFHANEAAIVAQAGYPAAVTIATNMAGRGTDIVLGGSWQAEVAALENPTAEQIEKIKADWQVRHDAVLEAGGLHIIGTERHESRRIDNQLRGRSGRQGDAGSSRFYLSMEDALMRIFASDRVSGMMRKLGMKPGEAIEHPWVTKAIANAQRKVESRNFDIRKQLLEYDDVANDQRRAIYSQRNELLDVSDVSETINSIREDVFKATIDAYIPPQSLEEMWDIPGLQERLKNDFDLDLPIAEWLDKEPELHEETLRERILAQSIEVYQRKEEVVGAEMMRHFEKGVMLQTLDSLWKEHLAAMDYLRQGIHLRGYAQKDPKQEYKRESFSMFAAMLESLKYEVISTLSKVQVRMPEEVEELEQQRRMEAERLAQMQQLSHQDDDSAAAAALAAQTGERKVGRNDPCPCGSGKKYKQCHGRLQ
Structure (SMILES),Percent Effect [1],Percent Effect [2],Percent Effect [3],Percent Effect [4],Percent Effect (Trypanosoma cruzi),Percent Effect [5],Percent Effect [6],Percent Effect (Homo sapiens),Percent Effect [7],Percent Effect [8],Percent Effect [9]
O=C1OC2(CCN(C3CCCOC3)CC2)CN1CCc1ccccc1 (stereo unspecified),-0.187%,7.79%,-6.88%,5.02%,-3.64%,-11%,14%,15.6%,3.23%,6.17%,0.643%
Cc1cc(C(C)NC(=O)N2CCC(n3cncn3)CC2)c(C)s1 (stereo unspecified),-4.4%,7.59%,-0.225%,9.65%,1.23%,-2.28%,-4.01%,3.67%,1.48%,3.8%,-3.57%
Cc1cnn(CC2CCCCN2C(=O)Cc2csc(C)n2)c1 (stereo unspecified),-3.54%,-3.8%,5.27%,1.29%,-5.64%,-0.645%,6.17%,13.6%,2.08%,-2.53%,-19.5%
CC(=O)NCC(=O)N1C[C@H](OCc2cccnc2)[C@H]2COC[C@H]21,-4.16%,2.7%,1.91%,2.9%,-4.49%,2.5%,12.3%,5.47%,4.95%,6.1%,-2.54%
Cc1ccc(OCCC(=O)NC2CCc3nccn3C2)cc1 (stereo unspecified),-6%,0%,7.39%,1.52%,-1.07%,-13%,17.6%,-12.9%,5.32%,13%,-2.38%
Cc1ncsc1C(=O)NCCSCCCO,1.26%,16.2%,-5.95%,-2.14%,1.02%,-1.29%,15.4%,-0.639%,4.95%,15.8%,-4.16%
CCn1cnnc1CNC(=O)NCC(c1cccs1)N1CCCC1 (stereo unspecified),-2.72%,18.2%,0.236%,9.73%,2.43%,-1.42%,8.11%,10.8%,5.83%,19.5%,-6.68%
CCOc1cc(C)nc(N2CCN(C(=O)c3ccc[nH]3)CC2)n1,-3.03%,2.7%,1.91%,13.3%,-6.59%,2.77%,3.23%,22.2%,-0.99%,3.66%,1.45%
Cc1cc(C)c(CNC(=O)NCCOc2ccc3c(c2)CCC3)c(=O)[nH]1,-3.48%,-5.26%,0.256%,7.3%,9.96%,0.383%,0%,3.96%,1.47%,0%,3.04%
CC1CCN(Cn2nc(-c3ccc(F)cc3)oc2=O)CC1,-2.94%,18.2%,4.52%,-5.3%,-7.12%,2.13%,6.42%,33%,5.83%,7.32%,-12.6%
CCc1ncc2c(n1)CN(C(=O)COC)C2,-3.52%,8.22%,-3.13%,-3.99%,2.55%,1.36%,12.1%,8.48%,9.68%,22.5%,-4.35%
